A number with no mark means an inactive call. Inconclusive results are not listed. Activity calls are given as the source filed them. Unless noted, calls follow the shape of the dose curve; as a rule, active = well fitted curve in the direction sought with a large enough effect in the repeat runs; inconclusive = weak or mixed curves; inactive = no such curve, though single readings can be large; an effect the other way counts as inactive or inconclusive.

Assay [1] in a line: qHTS assay to identify small molecule agonists of the sonic hedgehog signaling (Shh) pathway - cell viability counter screen (AID 1259366). Also: nearly all actives have a fitted effect of over 50% in size. In short, it runs like this:
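Fluorescence from CellTiter-Fluor reports live cells in this counter screen. NIH/3T3-derived Gli1-Luc reporter cells receive test compounds for 24hr at 37C; reagent goes in at 23hr.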
In general terms: qHTS replaces the single test concentration by a dilution series.

Assay [2] is described as follows: qHTS assay to identify small molecule antagonists of the sonic hedgehog signaling (Shh) pathway - cell viability counter screen (AID 1259367). Also: nearly all actives have a fitted effect of over 55% in size. In short, it runs like this:
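Tox21 library chemicals were tested on a Gli1-Luc NIH/3T3 clone (2,000 cells/well) stimulated by conditioned medium; viability was quantified as fluorescence from CellTiter-Fluor reagent added at 23 hr.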

Assay [3] is described as follows: qHTS assay to identify small molecule agonists of the sonic hedgehog signaling (Shh) pathway (AID 1259368; calls by dose curve;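 also: NIH/3T3-derived 3T3Gli1-Luc cells carrying a stable Gli1-driven firefly luciferase reporter; series mostly up to about 92 µM; nearly all actives have a fitted effect of over 15% in size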). In short, it runs like this:
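Quantitative high-throughput format using a Gli1-driven firefly luciferase reporter line derived from NIH/3T3 cells. After a 24 hr compound treatment at 37 C and 5% CO2, luminescence reported Gli1 response element activity.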

The nature of assay [4]: qHTS assay to identify small molecule agonists of the androgen receptor (AR) signaling pathway in the presence of an antagonist - cell viability counter screen (AID 1259379).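 Also: MDA-kb2 human breast cancer cells carrying an MMTV luciferase reporter; series mostly up to about 92 µM; nearly all actives have a fitted effect of over 25% in size.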 In short, it runs like this: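 Nilutamide-containing (3.0uM final) MDA-kb2 cultures, 3,000 cells/well, were treated with compounds across 15 concentrations. After 16 hr at 37C with no CO2, cell viability was determined by CellTiter-Fluor fluorescence in the luciferase assay wells.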

Assay [5] can be described thus: qHTS assay to identify small molecule agonists of the estrogen receptor beta (ER-beta) signaling pathway - cell viability counter screen (AID 1259380). Also: nearly all actives have a fitted effect of over 30% in size. The gist of the method: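 Steps: plate ER-beta-UAS-bla HEK293T cells, rest 6 hr; add compounds in DMSO; incubate 16 hr at 37C, 5% CO2; add FRET substrate 2 hr; add CellTiter-Glo, wait 30 min at room temperature; read luminescence.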

The target of assay [6] is Androgen receptor (Homo sapiens) (UniProt P10275). The assay is described as follows: qHTS assay to identify small molecule agonists of the androgen receptor (AR) signaling pathway in the presence of an antagonist (AID 1259381; calls by dose curve; also: nearly all actives have a fitted effect of over 15% in size). The gist of the method: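 Reporter-gene luminescence from MDA-kb2 cells exposed 16hr at 37C (0% CO2) to 15-point compound titrations with 3.0uM final nilutamide as AR antagonist.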

Assay [7] in a line: qHTS assay to identify small molecule antagonists of the estrogen receptor beta (ER-beta) signaling pathway - cell viability counter screen (AID 1259382). Also: series mostly up to about 92 µM; nearly all actives have a fitted effect of over 55% in size. The gist of the method:
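Viability is scored by CellTiter-Glo luminescence (30 min, room temperature) in ER-beta-UAS-bla HEK293T wells already read for reporter fluorescence. Compound exposure lasts 16 hr at 37C alongside 1nM 17-beta-estradiol in charcoal-stripped serum medium.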

For assay [8], the target named is Estrogen receptor beta (Homo sapiens) (UniProt Q92731). The assay is described as follows: qHTS assay to identify small molecule agonists of the estrogen receptor beta (ER-beta) signaling pathway (AID 1259377; active = well fitted activation curve with a large enough effect in the signal ratio in the repeat runs, not every such curve was filed as active; the % refers to the signal ratio; also: potency is read from the fitted curve at half-maximal effect). The gist of the method:
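Screening used GripTite ER-beta-UAS-bla cells held in 2% charcoal-stripped FBS medium. After overnight (16 hr) compound incubation at 37C, beta-lactamase activity was detected with a FRET substrate by fluorescence.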

For assay [9] the target is unchanged. Briefly: qHTS assay to identify small molecule antagonists of the estrogen receptor beta (ER-beta) signaling pathway (AID 1259378; active = well fitted inhibition curve with a large enough effect in the signal ratio in the repeat runs, not every such curve was filed as active; the % refers to the signal ratio). The gist of the method:
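ER-beta-UAS-bla HEK293T cells in 2% charcoal-stripped FBS medium treated with compound plus 1nM final 17-beta-estradiol for 16 hr at 37C. Beta-lactamase reporter read by FRET substrate fluorescence after 2 hours at room temperature.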

A short description of assay [10]: qHTS assay to identify small molecule antagonists of the sonic hedgehog signaling (Shh) pathway (AID 1259369; calls by dose curve; also: nearly all actives have a fitted effect of over 45% in size). In short, it runs like this: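 Stable Gli1-Luc reporter NIH/3T3 clone; quantitative HTS in stimulated mode with conditioned medium. Luminescence measured after 24hr compound treatment at 37 C.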
% is scaled to controls: 0 for no effect and ±100 for the full control effect.

Estrogen receptor beta (Homo sapiens), sequence (Q92731 whole entry, looked up): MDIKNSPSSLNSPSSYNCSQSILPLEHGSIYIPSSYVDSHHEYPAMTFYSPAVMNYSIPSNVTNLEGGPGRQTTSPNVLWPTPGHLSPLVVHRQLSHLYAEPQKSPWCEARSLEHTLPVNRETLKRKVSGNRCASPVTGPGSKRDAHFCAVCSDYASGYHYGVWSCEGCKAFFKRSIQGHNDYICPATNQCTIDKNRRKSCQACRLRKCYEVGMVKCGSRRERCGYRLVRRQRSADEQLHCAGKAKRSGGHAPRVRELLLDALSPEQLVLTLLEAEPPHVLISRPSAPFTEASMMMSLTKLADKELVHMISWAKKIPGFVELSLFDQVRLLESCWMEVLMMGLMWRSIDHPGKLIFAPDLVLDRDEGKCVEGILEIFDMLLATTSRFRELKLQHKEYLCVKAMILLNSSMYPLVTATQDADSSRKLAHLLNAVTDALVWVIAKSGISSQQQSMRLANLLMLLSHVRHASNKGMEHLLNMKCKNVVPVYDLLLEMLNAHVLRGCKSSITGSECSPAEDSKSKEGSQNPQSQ
Androgen receptor (Homo sapiens), sequence (P10275 whole entry, looked up): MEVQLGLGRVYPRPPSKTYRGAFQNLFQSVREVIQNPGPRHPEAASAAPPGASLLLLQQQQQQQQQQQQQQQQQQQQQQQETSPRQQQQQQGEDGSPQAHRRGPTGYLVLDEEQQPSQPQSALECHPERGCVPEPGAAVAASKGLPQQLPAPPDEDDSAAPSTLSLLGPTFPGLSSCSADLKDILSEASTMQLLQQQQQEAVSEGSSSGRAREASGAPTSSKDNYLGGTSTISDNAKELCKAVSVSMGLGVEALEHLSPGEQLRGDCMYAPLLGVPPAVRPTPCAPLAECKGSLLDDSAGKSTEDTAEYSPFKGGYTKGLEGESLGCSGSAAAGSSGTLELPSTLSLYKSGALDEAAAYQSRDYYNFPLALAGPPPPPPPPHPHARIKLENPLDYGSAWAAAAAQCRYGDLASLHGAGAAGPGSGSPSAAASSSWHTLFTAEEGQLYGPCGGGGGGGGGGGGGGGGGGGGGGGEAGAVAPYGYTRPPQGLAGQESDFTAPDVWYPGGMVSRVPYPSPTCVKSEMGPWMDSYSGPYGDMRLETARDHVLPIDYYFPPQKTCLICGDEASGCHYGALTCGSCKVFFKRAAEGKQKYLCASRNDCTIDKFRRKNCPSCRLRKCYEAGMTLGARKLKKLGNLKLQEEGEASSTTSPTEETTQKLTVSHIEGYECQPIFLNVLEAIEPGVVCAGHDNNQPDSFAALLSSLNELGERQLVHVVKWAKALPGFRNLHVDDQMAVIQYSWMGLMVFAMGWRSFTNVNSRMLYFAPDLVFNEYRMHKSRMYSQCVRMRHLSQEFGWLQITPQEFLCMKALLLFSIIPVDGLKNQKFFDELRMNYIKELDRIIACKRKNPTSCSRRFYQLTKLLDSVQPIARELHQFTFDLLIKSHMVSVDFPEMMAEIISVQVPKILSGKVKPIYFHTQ

Consider `N#Cc1ccccc1C#N`, for which the call in [1], in assay [2], in assay [3], in assay [4], in [6] and in assay [7] was inactive. Also, the Potency entry in assay [5] was “inactive”.
In the case of `CCCCOCCCC`, the outcome in [1], in assay [2], in [3], in assay [4] and in [7] was inactive. The Potency entry in [5] was “inactive”.
With `CCO[Si](CC(C)C)(OCC)OCC`, the outcome in [1], in [2], in assay [3], in [9], in [4] and in assay [7] was inactive. Further, the Potency entry in assay [8] was “inactive”.
Consider `O=C1Nc2ccccc2C1=O`, for which the call in assay [1], in [2], in assay [3], in [9], in assay [4] and in assay [7] was inactive.
With `Clc1cc(Cl)c(Cl)c(Cl)c1Cl`, the molecule was classed as inactive in assay [1], in assay [2], in assay [3], in assay [9], in assay [4] and in [7].
For `O=C(OOC(=O)c1ccccc1)c1ccccc1`, the outcome in assay [1], in assay [2], in [3], in assay [4] and in assay [7] was inactive.
Regarding `O=C(O)COc1ccc2ccccc2c1`, the molecule was called inactive in [1], in assay [2], in [3], in assay [9], in [4] and in assay [7]. Also, the Potency entry in assay [8] is “inactive”.
Take `C[Si](C)(C)O[Si](O)(O)O`: the molecule was classed as inactive in [1], in assay [2], in assay [3], in [4] and in [7]. For the same molecule, the Potency result in assay [5] is “inactive”.
For the molecule `N[C@H]1C(O)O[C@H](CO)[C@@H](O)[C@@H]1O` (stereo not given in full), the molecule was called inactive in assay [1], in [2], in assay [3], in assay [9], in assay [4] and in [6]. Further, in assay [7], the outcome was inactive. Also, the Potency entry in assay [5] was “inactive”.
As to `CCOC(=O)COc1ccc2c(C)c(CCN(CC)CC)c(=O)oc2c1Cl`, the result in assay [1], in assay [2], in assay [3], in assay [4] and in assay [7] was inactive. Moreover, the Potency result in assay [5] is “inactive”.
With `Clc1ccc2c(c1)Nc1ccccc1S2`, the result in assay [1], in assay [2], in assay [3], in [4], in assay [6] and in [7] was inactive. Further, in assay [5], the Potency result was “inactive”.
For the molecule `NC[C@H]1O[C@H](O[C@H]2[C@H](O)[C@@H](O[C@H]3O[C@H](CO)[C@@H](O)[C@H](N)[C@H]3O)[C@H](N)C[C@@H]2N)[C@H](N)[C@@H](O)[C@@H]1O`, the viability change, negative = cytotoxic is 0.901% [at 19 µM] in [1] and 3.49% [at 19 µM] in assay [2]. In addition, in assay [3], the activity change was 0.032% [at 18.9 µM]. Also, the activity change, negative = cytotoxicity was -5.29% [at 19 µM] in assay [4], 2.53% [at 19 µM] in assay [5] and 7.91% [at 19 µM] in assay [7].
For `CCCCCCCCCCCCCCCC(=O)OC`, the viability change, negative = cytotoxic is 4.58% [at 19 µM] in [1] and -2.31% [at 19 µM] in [2]. Also, in [3], the activity change was 0.811% [at 18.9 µM]. In addition, the activation in [8] was -1.46% [at 19 µM]. Besides, the activity, negative = inhibition in assay [9] is 3.6% [at 19 µM]. Moreover, the activity change, negative = cytotoxicity in assay [4] is 0.0056% [at 19 µM]; in [7] it was 0.248% [at 19 µM].
On to `CC(C)(C)NCC(O)COc1cccc2c1CCC(=O)N2` (stereo not given), for which the outcome in assay [1], in assay [2], in assay [3], in [9], in assay [4] and in assay [6] was inactive. In [7], the molecule was called inactive. Besides, in [5], the Potency entry was “inactive”.
As to `N#Cc1cc(NC(=O)C(=O)O)c(Cl)c(NC(=O)C(=O)O)c1`, the outcome in assay [1], in assay [2], in assay [3], in assay [4], in assay [6] and in assay [7] was inactive.
As to `CO/N=C(\C(=O)O)c1csc(NC(=O)CCl)n1`, the molecule was called inactive in assay [1], in assay [2], in [3], in assay [4] and in [7]. The Potency result in assay [5] was “inactive”.
As to `O=C(c1ccccc1)c1cccc(O)c1`, the call in assay [1], in assay [2], in assay [3], in assay [4], in assay [6] and in assay [7] was inactive. Also, the Potency in assay [8] was 12.4 µM (active). Also, in assay [5], the Potency entry was “inactive”.
Consider `BrCCOc1ccccc1`, for which the molecule was classed as inactive in assay [1], in [2], in assay [3], in assay [9], in assay [4] and in assay [7]. Besides, the Potency result in [5] was “inactive”.
Take `CC(C)C[P+](C)(CC(C)C)CC(C)C`: the call in assay [1], in assay [2], in assay [3], in assay [9], in [4] and in [7] was inactive. Also, the Potency result in assay [5] was “inactive”.
Turning to `C/C(Cl)=C/CCl`, the outcome in [1], in [2], in [3], in assay [9], in assay [4] and in [6] was inactive. The molecule was classed as inactive in assay [7]. Also, the Potency entry in [5] was “inactive”.
Turning to `CC(O)CCCCn1c(=O)c2c(ncn2C)n(C)c1=O` (stereo not given), the outcome in assay [1], in [2], in [3], in [4] and in assay [7] was inactive. Also, the Potency entry in assay [5] is “inactive”.
`CNCCc1ccccn1`: the outcome in assay [1], in [2], in assay [3], in [4] and in assay [7] was inactive. The Potency entry in assay [5] is “inactive”.
Turning to `CN(C)CCC[C@@]1(c2ccc(F)cc2)OCc2cc(C#N)ccc21`, the outcome in [1], in [2], in assay [3] and in [4] was inactive.
As for `CCCCCCCCCCCCCCBr`, the molecule was called inactive in [1], in assay [2], in [3], in assay [9], in [4] and in assay [7]. For the same molecule, the Potency result in [8] is “inactive”.
With `COc1cc(C(=O)NC2CCCNC2)cc(OC)c1OC` (stereo not given), the call in [1], in [2], in assay [3], in assay [9], in assay [4] and in assay [7] was inactive. Further, in [5], the Potency entry is “inactive”.
In the case of `CCCCCCC(O)CO` (stereo not given), the molecule was classed as inactive in [1], in assay [2], in assay [3], in assay [9], in assay [4] and in [7]. In [5], the Potency entry is “inactive”.
Regarding `CCCCCCCCOCCC#N`, the result in assay [1], in assay [2], in assay [3], in assay [4] and in [7] was inactive. Also, the Potency result in [8] and in assay [5] was “inactive” in each case.
In the case of `C=CC(=O)CC`, the molecule was classed as inactive in assay [1], in [2], in [3], in assay [9], in assay [4] and in assay [7]. Also, in assay [8], the Potency entry is “inactive”.
Turning to `CCOC(=O)c1ccc(N(C)C)cc1`, the molecule was called inactive in assay [1], in assay [2], in assay [3], in [9], in assay [4] and in assay [7]. The Potency entry in [5] was “inactive”.
With `OCCC(F)(F)C(F)(F)C(F)(F)C(F)(F)C(F)(F)C(F)(F)F`, the molecule was classed as inactive in [1], in assay [2], in assay [3], in assay [9], in [4] and in [7]. Also, in [5], the Potency entry was “inactive”.
With `COCCCOc1cc(C[C@@H](C[C@H](N)[C@@H](O)C[C@H](C(=O)NCC(C)(C)C(N)=O)C(C)C)C(C)C)ccc1OC`, the molecule was classed as inactive in [1], in [3], in [4] and in assay [7]. Further, the Potency entry in assay [10] and in [5] was “inactive” throughout.
Turning to `O=S(=O)(O)c1cc(I)c(O)c2ncccc12`, the call in assay [1], in assay [2], in assay [3], in [9], in [4] and in assay [7] was inactive. The Potency result in assay [5] is “inactive”.
For the molecule `CC(=O)SC[C@@H](C)C(=O)N1CCC[C@H]1C(=O)N[C@@H](Cc1ccccc1)C(=O)O`, the call in [1], in [2], in assay [3], in assay [4] and in assay [7] was inactive. Further, the Potency entry in [5] was “inactive”.
For the molecule `C/C=C/C(=O)CCCC`, the result in assay [1], in assay [2], in assay [3], in assay [9], in assay [4] and in assay [7] was inactive. The Potency entry in assay [8] is “inactive”.
In the case of `CC1(C)C(=O)C(C)(C)C1=O`, the call in [1], in assay [2], in assay [3], in assay [4], in assay [6] and in assay [7] was inactive. For the same molecule, in assay [5], the Potency result is “inactive”.
On to `CC(C)(C)C(=O)NCCCC(=O)O`, for which the molecule was classed as inactive in [1], in assay [2], in assay [3] and in [4]. Also, the Potency result in assay [5] is “inactive”.
For the molecule `C[C@@H](CN1CC(=O)NC(=O)C1)N1CC(=O)NC(=O)C1`, the result in assay [1], in assay [2], in assay [3], in [9], in assay [4] and in assay [6] was inactive. For the same molecule, in [7], the molecule was classed as inactive. Moreover, the Potency result in assay [5] is “inactive”.
